Compound activity (PubChem BioAssay)
Compounds with a hit are over-represented: about 5.9% of the library has one in this group of screens.
Rtt109 HAT inh: inhibitors of C. albicans Rtt109/Vps75 HAT, primary screen, biochemical, ThioGlo CoA-SH fluorescence, plate reader. inhibition, % at 34.9 µM. purified Rtt109/Vps75, 4 h. Histone acetyltransferase RTT109 (Candida albicans (strain SC5314 / ATCC MYA-2876)), …. hit rate 0.16% among 330,000;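 active means inhibition of at least 50% in every replicate; inconclusive means best replicate reaches 50% inhibition but some replicates fall short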
Target sequence (Q5AAJ8 whole entry, looked up): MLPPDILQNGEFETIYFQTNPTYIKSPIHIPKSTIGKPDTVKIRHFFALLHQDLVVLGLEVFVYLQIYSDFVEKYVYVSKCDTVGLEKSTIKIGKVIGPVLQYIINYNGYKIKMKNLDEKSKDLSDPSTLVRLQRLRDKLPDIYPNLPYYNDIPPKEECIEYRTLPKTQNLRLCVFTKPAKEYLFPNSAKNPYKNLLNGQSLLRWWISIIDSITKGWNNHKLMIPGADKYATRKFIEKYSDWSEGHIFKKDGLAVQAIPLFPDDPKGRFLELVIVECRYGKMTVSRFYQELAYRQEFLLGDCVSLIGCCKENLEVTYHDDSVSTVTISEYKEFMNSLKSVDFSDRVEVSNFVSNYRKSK
PRMT1 inh: PRMT1 methyltransferase inhibitors, primary screen, biochemical, fluorescence polarization; inhibition, % at 2.79 µM; recombinant PRMT1, activity-based probe fluorescence polarization; hit rate 1.3% among 370,000; Protein arginine N-methyltransferase 1 (Homo sapiens), Q99873;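 active means inhibition above about 21% made by adding two undisclosed values, limit read from the data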
LANA-H2B inh: blockers of LANA interaction with H2A/H2B – biochemical, FP readout, HTS, primary screen. Protein LANA1 (Human herpesvirus 8 type P (isolate GK18)), Q9QR71. cell-free LANA-H2A/H2B peptide, fluorescence polarization. inhibition, % (test concentration not listed). hit rate 0.6% among 320,000. AID 2629, 2010; in the data active means inhibition mostly above about 10%, no sharp cut-off; inactive means mostly below about 6.7%
ABHD5 PLIN5 PPI: ABHD5-PLIN5 interaction inhibitors, primary screen, cell lysate, split luciferase complementation, luminescence. Perilipin-5 (Homo sapiens) + 1-acylglycerol-3-phosphate O-acyltransferase ABHD5 (Homo …. Split G. princeps luciferase complementation, 4 h. inhibition, % at 4 µM. hit rate 0.78% among 360,000;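 active means inhibition above the mean inhibition across every tested compound plus 3 SD, cut at about 22% in these data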;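 further: 0% = DMSO only wells and the 100% control is not disclosed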
ALR inh: inhibitors of human ALR sulfhydryl oxidase, primary screen, biochemical, H2O2 detection, HRP-luminol luminescence, single point. FAD-linked sulfhydryl oxidase ALR (Homo sapiens), P55789. inhibition, % (test concentration not listed). purified ALR, DTT oxidation. hit rate 3.8% among 290,000;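 active means mean replicate inhibition above about 79%, with every replicate also reaching it, limit read from the data; inconclusive means only one of the two criteria met; inactive means mean below limit and not every replicate reaching it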
Target sequence (P55789 whole entry, looked up): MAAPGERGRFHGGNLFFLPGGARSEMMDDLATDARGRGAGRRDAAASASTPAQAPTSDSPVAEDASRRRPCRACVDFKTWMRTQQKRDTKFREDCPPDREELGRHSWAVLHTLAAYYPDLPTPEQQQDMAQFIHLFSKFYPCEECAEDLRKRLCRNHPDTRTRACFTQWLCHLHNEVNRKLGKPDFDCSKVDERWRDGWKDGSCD
rCAG RNA binder: binders of r(CAG) RNA repeats, primary screen, biochemical, fluorescence | r(CAG) RNA repeat, TO-PRO-1 dye displacement fluorescence | inhibition, % at 3 µM | hit rate 1.3% among 370,000;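 active means inhibition above the plate cutoff, the mean of all test compounds on that plate plus 3 SD, cut at about 35% in these data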;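 further: 0% = DMSO alone and 100% = 100 µM mitoxantrone as full dye displacement; higher means more dye released from RNA so lower well fluorescence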
rCAG bind conf: small molecules binding CAG repeat RNA – biochemical, fluorescence, confirmation | shares compounds with rCAG RNA binder | r(CAG) RNA repeat, TO-PRO-1 dye displacement fluorescence | inhibition, % at 3 µM | hit rate 70% among 4,300 | AID 652065, 2013;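 active means inhibition above a per-plate cutoff, the mean inhibition of sample wells plus 3 SD, cut at about 35% in these data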;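 further: loss of TO-PRO-1 fluorescence as compound displaces dye from 1x1 AA loop RNA; 0% = DMSO only wells and 100% = 100 µM mitoxantrone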
DNA CAG counter: displacement of TO-PRO-1 from CAG DNA duplex, counter-screen for rCAG RNA repeat binder project, biochemical, fluorescence, TO-PRO-1 dye, d(CAG) DNA oligo | hit rate 94% among 4,300 | inhibition, % at 3 µM | AID 652068, 2013 | d(CAG) DNA oligo TO-PRO-1 dye displacement | shares compounds with rCAG RNA binder;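 active means inhibition above its plate's cutoff, the mean test-well inhibition plus 3 SD, cut at about 4.8% in these data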;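 further: 0% = DNA dye mix with DMSO and 100% = 100 µM mitoxantrone; hits displace the dye from DNA and so lower well fluorescence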
dCAG dye DR: inhibitors of DNA CAG/GTC TO-PRO-1 complex, dose response, counter-screen for rCAG RNA repeat binder project, biochemical, fluorescence, TO-PRO-1 dye; shares compounds with rCAG RNA binder; DNA CAG/GTC duplex TO-PRO-1 dye displacement fluorescence; IC50, µM; hit rate 20% among 250; AID 686960, 2013; in the data active means IC50 below about 10 µM
* = called active by the depositor; i = inactive; ? = inconclusive; / = not tested or not shown.

SMILES	Rtt109 HAT inh	PRMT1 inh	LANA-H2B inh	ABHD5 PLIN5 PPI	ALR inh	rCAG RNA binder	rCAG bind conf	DNA CAG counter	others
O=c1oc2ccccc2c(Nc2cccc3ccccc23)c1[N+](=O)[O-]	4.2	-0.3	-1.1	7.0	-5.1	42.3*	45.0*	12.1*
CC(=O)c1ccc(N2CCN(C(=O)C3(S(=O)(=O)c4ccc(Cl)cc4)CC3)CC2)cc1	1.2	1.0	-2.7	0.4	-0.6	-2.8	/	/
CC(=O)c1ccc(NC(=O)C(C)OC(=O)c2ccc(NS(=O)(=O)c3ccc(F)c(F)c3)cc2)cc1 (stereo not drawn)	-1.1	0.4	-3.4	2.1	11.5	52.6*	42.6*	17.2*
O=C(O)C(Cc1ccc(OS(=O)(=O)Cc2ccccc2)cc1)NS(=O)(=O)Cc1ccccc1 (stereo not drawn)	-2.0	-3.8	/	-0.4	/	24.9	/	/
CCC(C)c1ccc(C2C3=C(Nc4nc(N)[nH]c(=O)c42)c2ccccc2C3=O)cc1 (stereo not drawn)	-0.3	0.1	3.0	12.1	-1.1	43.2*	47.1*	29.4*
C/C(=N\Nc1ccc(F)cc1)c1ccncc1	-7.7	0.4	/	0.4	/	2.4	/	/
COc1cc(C2C(C#N)=C(N)Oc3c2c(-c2ccccc2)nn3-c2ccccc2)cc(OC)c1OC (stereo not drawn)	-1.8	0.0	8.4	-16.4	60.5	61.9*	24.6	8.5*
CC[C@]12c3[nH]c4cc(-c5ccco5)ccc4c3CCN1C(=O)[C@@H](CC(=O)NC(C)(C)C)C[C@@H]2C(=O)N1CCN(C(=O)c2ccco2)CC1	-0.5	2.5	/	9.9	/	26.4	/	/
CN1CCN(c2ccc(-c3csc(N4CCC(C(N)=O)CC4)n3)cc2)CC1	/	-5.1	/	/	/	/	/	/
CC1CCc2c(C(=O)Nc3cccc(-c4nn[nH]n4)c3)csc2C1 (stereo not drawn)	8.1	-0.3	-22.2	0.4	51.4	64.6*	46.4*	13.1*
Cc1ccc(NC(=O)C(C)OC(=O)c2ccc(NS(=O)(=O)c3ccc(F)c(F)c3)cc2)cc1 (stereo not drawn)	9.3	-2.1	5.0	-10.7	5.7	58.2*	67.3*	20.0*
O=C(O)CC/C(=C\c1ccc(N2CCCC2)c([N+](=O)[O-])c1)c1nc2ccccc2s1	19.6	11.9	2.7	-2.1	4.5	70.3*	88.5*	52.9*
COCCn1c(=NC(=O)c2cc(-c3cccs3)nc3ccccc23)sc2cc(S(N)(=O)=O)ccc21	-1.4	-1.8	-0.9	18.6	-13.7	35.9*	39.1*	18.9*
Cc1cccc(C)c1-n1cccc1/C=C1\SC(=S)N(c2cccc(C(=O)O)c2)C1=O	2.3	1.5	-5.9	1.7	5.2	83.5*	77.9*	41.0*
CCN(CC)C1=CC2=CC(=C(C#N)C#N)CCC2CC1 (stereo not drawn)	-1.5	-56.6	-4.2	-11.9	?	i	/	/
COC(=O)CCc1nc2ccccc2[nH]c1=O	2.3	1.9	1.7	4.8	-3.0	0.8	/	/
C=CCCC(=O)Nc1nc(C)c(-c2csc(Nc3ccc(Cl)cc3Cl)n2)s1	2.2	-1.1	3.7	-13.4	-8.1	35.7*	22.6	12.6*
CCCCNC(=O)C[C@@H]1C[C@@]2(C(=O)OCC)CCCC=C2N(CCC2=CCCCC2)C1=O	/	-3.0	/	4.9	/	-0.1	/	/
CCOc1cc(/C=C2\SC(=Nc3ccc(CC)cc3)NC2=O)ccc1OCC(=O)O	-1.3	3.0	-2.4	2.0	/	71.2*	47.2*	14.0*
CC(/C=C1\SC(=S)N(NC(=O)c2cccc(O)c2)C1=O)=C\c1ccccc1	34.5	-0.9	1.5	2.6	-1.7	39.6*	26.0	11.8*
Nc1c(SCCC(=O)O)ccc2c1C(=O)c1ccccc1C2=O	-4.0	-0.2	-1.2	10.4	-2.3	36.8*	14.6	2.3
COC(=O)C1CC(c2ccccc2)N(c2ccccc2)O1 (stereo not drawn)	/	-1.0	/	-7.3	/	-0.6	/	/
Cc1ccc(NS(=O)(=O)c2ccccc2)c(NS(=O)(=O)c2ccccc2)c1	-6.3	-3.6	/	-2.4	/	48.6*	47.8*	12.5*
CS(=O)(=O)N1CCN(c2ccc(NC(=O)c3ccc(-c4ccc(Cl)cc4)o3)cc2)CC1	18.1	0.0	-11.7	19.1	1.2	0.3	/	/
c1ccc(Nc2nc(NCC3CCCO3)c3ccccc3n2)cc1 (stereo not drawn)	9.0	-1.4	1.9	5.9	-1.5	4.7	/	/
SMILES	Rtt109 HAT inh	PRMT1 inh	LANA-H2B inh	ABHD5 PLIN5 PPI	ALR inh	rCAG RNA binder	rCAG bind conf	DNA CAG counter	others
CC(C)(C)CC(=O)NC(=S)NCc1ccccc1	-3.1	0.1	-2.4	-10.4	-11.9	-5.3	/	/
Cc1csc(-c2cc(C(=O)NCc3ccc(F)cc3)n[nH]2)c1	/	-5.0	/	-16.2	/	1.4	/	/
Cc1ccc(NC(=O)C(C)N2C(=O)C3CC=C(Cl)CC3C2=O)cc1 (stereo not drawn)	-1.4	1.9	-1.1	-2.2	-6.9	4.7	/	/
COc1ccc(NS(=O)(=O)c2ccc3nc(COc4ccc5ccccc5c4)[nH]c3c2)cc1	-3.7	0.1	-0.5	1.4	/	50.8*	19.4	14.4*
CC(=O)Nc1ccc(S(=O)(=O)Nc2nc3ccccc3nc2Nc2ccccc2)cc1	0.9	-0.6	1.3	-0.6	/	47.3*	40.1*	9.6*
COc1ccccc1NC(=O)Nc1cnccn1	1.4	0.3	8.5	1.5	0.9	0.2	/	/
Cc1ccccc1C(=O)NC(=S)NC1CCSC1=O (stereo not drawn)	-27.2	4.0	-6.8	1.5	4.0	-0.3	/	/
COC(=O)[C@]12C[C@H](CC(=O)N3CCN(C(=O)c4ccco4)CC3)C(=O)N(CCc3ccc(OC)c(OC)c3)C1=C[C@H](COCc1ccccc1)O[C@@H]2C	/	-3.9	/	/	/	3.4	/	/
CCc1cc([N+](=O)[O-])cc(CC)c1N	-13.3	-1.3	-2.3	-1.7	/	-1.1	/	/
COc1ccc(CN(CCN(C)C)c2ccccn2)cc1	-6.9	0.3	-13.8	-0.4	-2.4	-1.4	/	/
CCOC(=O)C(=O)N(C)c1c(CC)nc2c(OCCC3CCCCC3)cccn12	/	3.5	/	5.2	/	-1.4	/	/
C[C@@H]1CN([C@@H](C)CO)C(=O)CCCn2nncc2CO[C@H]1CN(C)S(=O)(=O)c1ccc(Oc2ccccc2)nc1	/	-2.5	/	0.5	/	3.8	/	/
